Assay outcomes (PubChem BioAssay)
The list is not random: actives were taken first. Their share in the collection is about 19%.
ELG1 repair inh = qHTS screen for small molecules that inhibit ELG1-dependent DNA repair in human embryonic kidney (HEK293T) cells expressing luciferase-tagged ELG1 | 2.3% of 330,000 active | AID 504467, 2011 | Potency, µM (top dose mostly 46.1 µM), for inactives: at the highest dose activity change, negative = inhibition, actives largely listed as inhibitors | HEK293T ELG1-luciferase reporter, luminescence, 16 h; DNA damage induced by 5-fluorouridine; note: potency is the fitted concentration of half-maximal effect; nearly all actives have a fitted effect of over 55% in size
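Luminescence from the luciferase reporter, measured 30 min after ONE-Glo reagent at room temperature, was the read-out. Beforehand, 2,000 cells per well were exposed for 16 hr at 37 °C to 5-fluorouridine together with compound or vehicle.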
IL-1B inflam inh = qHTS for Inhibitors of Inflammasome Signaling: IL-1-beta AlphaLISA Primary Screen. THP-1 LPS/ATP IL-1B secretion, AlphaLISA, 16 h; active compounds read low. activity change, % at 57.5 µM. 4.7% of 360,000 active; in the data active = activity change below about -50%; inconclusive = mostly about -30% to -49%
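THP-1 cells pretreated 1 hr with compounds (up to 57.5 uM final), then stimulated with LPS (250 ng/mL final) plus ATP (1.25 mM final); secreted IL-1B measured by AlphaLISA after 16 hr, decreased signal indicating inhibition.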
DT40 TDP1 no CPT = qHTS for Inhibitors of human tyrosyl-DNA phosphodiesterase 1 (TDP1): qHTS in cells in absence of CPT. DT40 Tdp1-/- hTDP1 cells, no CPT, ATP luminescence, 48 h. Potency, µM (titrated, usually from 46.2 µM), for the others: at the highest dose activity change, negative = growth inhibition, actives largely listed as inhibitors. 15% of 420,000 active; note: potency is the fitted concentration of half-maximal effect; nearly all actives have a fitted effect of over 55% in size
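Camptothecin absent (DMSO only). Human TDP1-complemented DT40 knockout cells, 400 cells/well, 37 °C for minimum 48 hr; ATP measured via CellTiter-Glo, 30 min dark incubation, luminescence.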
HT1080NT lethal = qHTS for induction of synthetic lethality in tumor cells producing 2HG: qHTS for the HT-1080-NT fibrosarcoma cell line. HT-1080-NT fibrosarcoma viability, CellTiter-Glo ATP luminescence, 48 h. Potency, µM (series often up to 46.1 µM), inactives show at the top dose activity, negative = less viability, actives largely listed as cytotoxic. 1.6% of 360,000 active. AID 686970, 2013;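 note: NT is the 2HG producing partner of a matched IDH1 knockdown line; potency is the fitted concentration of half-maximal effect; 0% = DMSO-treated cells and -100% = media-only wells without cells; nearly all actives have a fitted effect of over 55% in size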
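HT-1080-NT fibrosarcoma cells (2HG-overproducing), 750 cells/well in RPMI with 5% FBS, dosed after 2 h and incubated 48 h at 37C. CellTiter-Glo luminescence normalized to DMSO and no-cell wells; concentration-response curves fitted and classed.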
HT1080 IDH1KD tx = qHTS for induction of synthetic lethality in tumor cells producing 2HG: qHTS for the HT-1080-IDH1KD cell line. Potency, µM (titrated, usually from 46.1 µM), without a hit: at the top dose activity, negative = toxicity, hits mostly cytotoxic. 2% of 360,000 active. HT-1080 IDH1 knockdown viability, ATP luminescence, 48 h. AID 686971, 2013;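 note: potency is the fitted concentration of half-maximal effect; 0% = DMSO wells and -100% = cell-free medium wells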
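In this qHTS, HT-1080 cells depleted of IDH1 are exposed for 48 h at 37 °C to compound titrations. Toxicity is scored from CellTiter-Glo luminescence, with DMSO as full viability and medium alone as none.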
DT40 TDP1 CPT = qHTS for Inhibitors of human tyrosyl-DNA phosphodiesterase 1 (TDP1): qHTS in cells in presence of CPT | Potency, µM (series often up to 46.2 µM), for the others: at the top dose activity change, negative = growth inhibition, actives largely listed as inhibitors | AID 686979, 2013 | 12% of 420,000 active | chicken DT40 Tdp1-/-;hTDP1 cells + 20 nM CPT, ATP luminescence, 48 h; note: potency is the fitted concentration of half-maximal effect; nearly all actives have a fitted effect of over 55% in size
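Chicken DT40 Tdp1-/- cells stably complemented with human TDP1 were seeded at 400 cells/well in medium containing 20 nM camptothecin, exposed to pin-transferred compounds, and grown at 37 °C for at least 48 hr. Viability was read as ATP luminescence.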
The depositor's hits bear a star; ? = inconclusive; nt = no result shown. Unless noted, calls come from the whole dose curve; as a rule, active = well fitted curve in the direction sought with a large enough effect; inconclusive = small, poorly fitted or top-dose-only effect, or another doubt; inactive = no such curve, though single readings can be large; an effect the other way counts as inactive or inconclusive. Unless noted, % is set by controls: 0 for no effect and ±100 for the full control effect.

SMILES | ELG1 repair inh | IL-1B inflam inh | DT40 TDP1 no CPT | HT1080NT lethal | HT1080 IDH1KD tx | DT40 TDP1 CPT
CC[N+](CC)=N/N=C1\C=CC[N+]([O-])=C1 | nt | 0.0 | -22.0% | 18.6% | ? | -1.7%
Cc1ccccc1OCc1nc2ccccc2[nH]1 | ? | 17.8 | 16.4µM* | -11.5% | -20.4% | 23.1µM*
CCOc1ccc2[nH]c3c(NCCCOC)ncnc3c2c1 | ? | -54.0* | ? | 0.4% | -1.9% | ?
COc1ccc(C2CC(=O)c3cnc(NC(=O)c4ccccc4OC)nc3C2)c(OC)c1 (stereo not drawn) | ? | 8.4 | 14.6µM* | -17.9% | -11.6% | 16.4µM*
COc1ccc(NC(=O)CSc2nc(-c3ccco3)cc(C(F)(F)F)n2)cc1 | nt | nt | 8.2µM* | nt | nt | ?
O=C(NC(=S)NCCCN1CCOCC1)c1ccc([N+](=O)[O-])cc1 | 10.1% | 45.6 | -20.3% | 14.8% | -4.5% | 2.2%
CC(C)c1ccccc1NC(=O)Nc1nnc([C@@H]2C[C@H](O)[C@@H](CO)O2)s1 | nt | 22.9 | 0.5% | 9.9% | ? | 10.9%
COC(=O)c1ccccc1NC(=O)C1CCC(=O)N1S(=O)(=O)c1ccc(C)cc1 (stereo not drawn) | -12.4% | 0.0 | -5.3% | 13.8% | -0.4% | -3.1%
CN(C)C1CN(Cc2cn(Cc3ccc(Cl)cc3)nn2)S(=O)(=O)C1 (stereo not drawn) | nt | 17.8 | -20.2% | 13.8% | 9.5% | -2.9%
Cc1ccc(-c2nn3c(-c4ccco4)nnc3c3ccccc23)cc1S(=O)(=O)NCC1CCCO1 (stereo not drawn) | ? | -26.0 | 5.8µM* | 1.6% | 0.7% | ?
O=C(CSc1nc2ccccc2c(=O)n1CCCN1CCOCC1)c1c[nH]c2ccccc12 | ? | -110.0* | ? | ? | ? | ?
CSc1nc(N)nc(C2CC2)n1 | ? | nt | 1.7% | 8.2% | -0.7% | 13.6%
O=C(c1ccccc1)N(CCCl)C(=O)N(CCCl)C(=O)c1ccccc1 | nt | -2.8 | ? | -1.1% | 7.6% | ?
COCCNC(=O)C1(C)CCCN(Cc2cccc(OC(=O)c3ccccc3)c2)C1 (stereo not drawn) | nt | 33.8 | -23.4% | 9.2% | 9.0% | ?
CCCCC(=O)Nc1sc(C(=O)N(CC)CC)c(C)c1C(=O)OC | ? | -0.2 | 18.4µM* | 0.4% | -4.1% | ?
Cc1ccc(N(CN2CCCC2=O)C(=O)c2ccc(C)c(C)c2)cc1 | -3.9% | -21.5 | 7.31µM* | 5.6% | 0.0% | 8.2µM*
Cc1c(CCC(=O)NC2CC2)c(=O)oc2c(C)c(O)ccc12 | -3.7% | ? | -15.6% | 6.9% | 12.0% | 7.9%
COCCn1c(SCc2cccc([N+](=O)[O-])c2)nc2ccccc2c1=O | -21.2% | ? | ? | -27.0% | ? | ?
CCOC(=O)c1sc(=S)n(-c2ccccc2Cl)c1SC | -4.2% | -67.4* | ? | -17.5% | -8.5% | ?
CC(O)(c1ccc(F)c(F)c1)c1nc(-c2ccc(Cl)cc2)cs1 (stereo not drawn) | nt | 0.0 | ? | ? | 23.1µM* | ?
CC(=O)/C=C/n1c(=S)oc2ccccc21 | ? | -97.8* | 0.651µM* | 5.17µM* | 5.17µM* | 0.82µM*
COc1cccc(C(=O)Nc2cccc(OCc3cc(=O)n4cccc(C)c4n3)c2)c1 | nt | nt | -10.3% | nt | nt | -11.3%
O=C1c2oc3ccccc3c(=O)c2C(c2ccc(Br)cc2)N1c1ccccn1 (stereo not drawn) | nt | nt | -1.9% | nt | nt | 5.5%
Cc1cc(C)cc(NS(=O)(=O)c2ccc(NC(=S)NC(=O)c3cccs3)cc2)c1 | -23.5% | ? | 18.4µM* | ? | ? | 20.6µM*
CC(C)c1ccc(C(=O)N2CCOCC2c2cc(C(=O)Nc3ccccc3)no2)cc1 (stereo not drawn) | nt | -14.9 | ? | 7.8% | -4.1% | ?
SMILES | ELG1 repair inh | IL-1B inflam inh | DT40 TDP1 no CPT | HT1080NT lethal | HT1080 IDH1KD tx | DT40 TDP1 CPT
CC(=NNC1=NCCN1)c1cn(C2=NCCN2)nc1C | nt | -9.8 | -15.9% | 16.0% | 6.2% | -26.8%
O=c1c2ccccc2nc(SCc2ccc(F)cc2Cl)n1CCCN1CCOCC1 | 1.3% | -22.3 | 16.4µM* | 22.3% | -2.3% | ?
CC1CCN(c2nc(-c3ccncc3)nc3ccccc23)CC1 | ? | -23.9 | ? | ? | ? | ?
CC(C)CN(C(=O)CSc1nc2ccccc2c(=O)n1C)C1CCS(=O)(=O)C1 (stereo not drawn) | 0.3% | -20.3 | -0.9% | -0.6% | -1.3% | 4.7%
CC(=O)c1cccc(NS(=O)(=O)c2ccc(N/C=C\C(=O)c3ccc(C)cc3)cc2)c1 | ? | 12.9 | 3.66µM* | ? | ? | ?
COc1ccccc1N1C(=O)c2cccc3c(N(C)CCO)ccc(c23)C1=O | 0.6% | 10.8 | ? | -8.2% | -5.9% | 8.2µM*
CC1CCC(C(C)C)C(OCC(O)CNC(C)C)C1 (stereo not drawn) | ? | -10.4 | ? | -15.6% | -9.4% | 23.1µM*
CCCCCN1CSC(=S)N(Cc2ccccc2)C1 | ? | -95.3* | 3.66µM* | -0.7% | -17.6% | 4.61µM*
